The nature of test [1]: antimalarial activity against Dd2 strain (AID 2302;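 active = growth inhibition above 50% at the single 2 µM test dose, taken to imply half-maximal potency below 2 µM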;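 also: 0% = DMSO untreated growth and 100% = chloroquine plus artemisinin killed control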). The conditions noted are these: P. falciparum Dd2 in RBCs, LDH growth readout, 72 h; at 2 µM; hits give high values.
Test [2] can be described thus: human hepatoma cell viability loss – ATP luminescence, cytotoxicity control for P. falciparum antimalarial project, primary screen (AID 2303;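 active = inhibition above 50%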;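 also: 0% = DMSO wells and 100% = digitonin-killed cells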). The conditions noted are these: HepG2 viability, 24-48 h, at 10 µM, hits give high values.
In test [3] the target is L-lactate dehydrogenase (Plasmodium falciparum (isolate CDC / Honduras)) (UniProt Q27743). The test is described as follows: PfLDH activity inhibition – cell lysate, 3D7 strain, counter-screen for P. falciparum growth inhibition project (AID 2304).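 Also: 0% = vehicle and 100% = reference inhibitor.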 Conditions: P. falciparum 3D7 crude extract, LDH APAD/NBT absorbance; at 2 µM; hits give high values. (In general: A counterscreen serves to expose hits that act by an unwanted route or on another target.)
L-lactate dehydrogenase (Plasmodium falciparum (isolate CDC / Honduras)), sequence (Q27743 whole entry, looked up): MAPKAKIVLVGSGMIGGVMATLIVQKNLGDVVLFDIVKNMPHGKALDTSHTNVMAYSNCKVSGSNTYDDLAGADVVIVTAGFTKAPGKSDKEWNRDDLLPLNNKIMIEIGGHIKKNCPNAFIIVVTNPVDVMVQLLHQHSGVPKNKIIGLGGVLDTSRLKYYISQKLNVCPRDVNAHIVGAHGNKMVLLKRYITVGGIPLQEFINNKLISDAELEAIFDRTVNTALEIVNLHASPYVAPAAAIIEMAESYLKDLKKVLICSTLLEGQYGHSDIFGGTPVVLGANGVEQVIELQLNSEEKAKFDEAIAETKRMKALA

Test [4] is described as follows: inhibition of 3D7 malaria parasite growth – strain 3D7 (AID 2306).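 Also: 0% = DMSO wells and 100% = chloroquine plus artemisinin control wells.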 Conditions: P. falciparum 3D7 erythrocytic growth, LDH absorbance, 72 h; at 2 µM; hits give high values.
The target in test [5] is Calcium-dependent protein kinase 1 (Plasmodium falciparum (isolate 3D7)) (UniProt P62344). As to the kind of experiment: PfCDPK1 kinase inhibitors, biochemical, TCAMS library (AID 1159585; cut-off not given, nearly all actives have IC50 up to about 0.98 µM;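 also: inhibitors leave more ATP so luminescence rises with inhibition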). The conditions noted are these: recombinant PfCDPK1, Kinase-Glo ATP depletion luminescence. In general terms: In Kinase-Glo more light means more ATP remaining.
Calcium-dependent protein kinase 1 (Plasmodium falciparum (isolate 3D7)), sequence (P62344 whole entry, looked up): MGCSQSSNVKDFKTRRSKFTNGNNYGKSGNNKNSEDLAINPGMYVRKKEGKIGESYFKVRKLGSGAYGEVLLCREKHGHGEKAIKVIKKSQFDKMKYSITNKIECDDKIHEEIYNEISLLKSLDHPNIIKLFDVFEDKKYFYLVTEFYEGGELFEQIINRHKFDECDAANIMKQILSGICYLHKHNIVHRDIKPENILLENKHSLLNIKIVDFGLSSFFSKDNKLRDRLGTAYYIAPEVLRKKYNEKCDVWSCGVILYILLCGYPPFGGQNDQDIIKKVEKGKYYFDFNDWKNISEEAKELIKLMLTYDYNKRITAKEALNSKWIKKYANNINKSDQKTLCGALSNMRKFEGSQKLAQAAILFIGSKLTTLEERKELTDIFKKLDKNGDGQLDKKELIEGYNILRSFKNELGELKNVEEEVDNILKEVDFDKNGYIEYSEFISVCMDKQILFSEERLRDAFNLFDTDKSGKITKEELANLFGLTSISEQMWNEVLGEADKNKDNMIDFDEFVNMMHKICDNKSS
In test [6] the target is Plasmodium falciparum protein kinase 6 (PK6, PF3D7_1337100) (UniProt Q8IDW1). As to the kind of experiment: PfPK6 kinase inhibitors, biochemical, TCAMS library (AID 1159586). The conditions noted are these: recombinant PfPK6, Kinase-Glo ATP depletion luminescence.
Plasmodium falciparum protein kinase 6 (PK6, PF3D7_1337100), sequence (Q8IDW1 1-305): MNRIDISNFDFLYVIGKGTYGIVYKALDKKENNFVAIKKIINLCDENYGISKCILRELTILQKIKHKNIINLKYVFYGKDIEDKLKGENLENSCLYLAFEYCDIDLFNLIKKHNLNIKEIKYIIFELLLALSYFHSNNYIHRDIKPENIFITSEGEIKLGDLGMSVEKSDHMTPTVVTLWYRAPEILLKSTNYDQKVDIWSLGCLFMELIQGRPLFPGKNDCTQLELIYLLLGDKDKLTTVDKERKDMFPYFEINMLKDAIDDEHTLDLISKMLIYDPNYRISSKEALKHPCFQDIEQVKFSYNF
The target of test [7] is Protein kinase 7 (PK7), Plasmodium falciparum 3D7 (PF3D7_0213400) (UniProt Q7YTF7). As to the kind of experiment: inhibition of Plasmodium PK7 catalytic activity – biochemical, TCAMS antimalarial set, Kinase-Glo luminescence (AID 1159587). Conditions: recombinant PfPK7, Kinase-Glo ATP depletion luminescence.
Protein kinase 7 (PK7), Plasmodium falciparum 3D7 (PF3D7_0213400), sequence (Q7YTF7 1-343): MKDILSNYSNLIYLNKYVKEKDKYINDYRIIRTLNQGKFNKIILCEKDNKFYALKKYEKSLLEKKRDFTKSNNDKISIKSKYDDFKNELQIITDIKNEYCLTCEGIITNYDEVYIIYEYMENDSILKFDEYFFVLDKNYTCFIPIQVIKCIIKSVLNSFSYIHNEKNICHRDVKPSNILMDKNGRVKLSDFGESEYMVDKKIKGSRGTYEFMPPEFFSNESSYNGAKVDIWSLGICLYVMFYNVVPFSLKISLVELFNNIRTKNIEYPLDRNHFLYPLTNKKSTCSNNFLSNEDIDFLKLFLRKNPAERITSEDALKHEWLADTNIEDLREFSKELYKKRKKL
The target in test [8] is Calcium-dependent protein kinase 4 (Plasmodium falciparum (isolate 3D7)) (UniProt Q8IBS5). The test is described as follows: PfCDPK4 kinase inhibitors, biochemical, TCAMS library (AID 1159588; cut-off not given, nearly all actives have IC50 up to about 0.91 µM). Conditions: recombinant PfCDPK4, Kinase-Glo ATP depletion luminescence.
Calcium-dependent protein kinase 4 (Plasmodium falciparum (isolate 3D7)), sequence (Q8IBS5 whole entry, looked up): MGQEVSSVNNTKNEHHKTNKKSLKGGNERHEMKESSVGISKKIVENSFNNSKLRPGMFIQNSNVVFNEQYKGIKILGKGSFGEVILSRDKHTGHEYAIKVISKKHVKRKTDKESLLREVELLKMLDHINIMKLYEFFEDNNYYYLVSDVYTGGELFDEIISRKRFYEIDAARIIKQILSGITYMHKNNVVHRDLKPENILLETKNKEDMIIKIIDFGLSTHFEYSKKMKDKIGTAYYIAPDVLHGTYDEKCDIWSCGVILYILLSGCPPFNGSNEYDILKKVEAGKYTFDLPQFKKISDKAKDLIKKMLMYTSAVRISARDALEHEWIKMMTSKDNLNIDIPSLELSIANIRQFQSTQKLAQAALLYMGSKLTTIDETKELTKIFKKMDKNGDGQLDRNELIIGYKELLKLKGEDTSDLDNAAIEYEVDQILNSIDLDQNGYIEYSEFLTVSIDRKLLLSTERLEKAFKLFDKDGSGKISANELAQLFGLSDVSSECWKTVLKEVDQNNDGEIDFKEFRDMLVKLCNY

In PubChem BioAssay one finds growth inhibition, inhibition and outcome data, which are given here for 20 molecules.

Structures are written as SMILES. Unmarked numbers belong to inactive results. For some of these results: Potency and affinity values are given separately. The source made the active and inactive calls. Unless noted, no rule for the calls is given here.

Broadly, the inhibition is the relative decrease from the control value, in per cent. `CCC1CN2CCc3c([nH]c4ccccc34)C2CC1CC1=NCCc2c1[nH]c1ccccc21` (stereo not given): the growth inhibition in test [1] was 47%; in test [4] it was 100% (active). Besides, the inhibition in test [2] is 20%; in test [3], -8%. Moreover, the outcome in test [5], in test [6], in test [7] and in test [8] was inactive.

Consider `CCNc1cc(C(=O)N[C@@H](Cc2ccccc2)[C@H](O)CN[C@@H]2CCc3ccccc32)cc(N2CCCC2=O)c1`, for which the growth inhibition in test [1] was 93% (active); in test [4], 92% (active). Further, the inhibition in test [2] was -5%; in test [3] it was 6%. The outcome in test [5], in test [6], in test [7] and in test [8] was inactive.

For `Cc1[nH]c(C)c(-c2ccc(Br)cc2)c(=O)c1Cl`, the growth inhibition is 77% (active) in test [1] and 94% (active) in test [4]. The inhibition in test [2] is 22%; in test [3] it was -2%. In addition, the result in test [5], in test [6], in test [7] and in test [8] was inactive.

Turning to `NOCCCCOc1ccccc1`, the growth inhibition in test [1] is 2%; in test [4], 99% (active). In addition, the inhibition in test [2] was 12%; in test [3] it was -4%. The outcome in test [5], in test [6], in test [7] and in test [8] was inactive.

On to `O=C(NC1CCN(Cc2ccccc2)CC1)c1ccc(-c2nc3cc(Cl)c(F)cc3[nH]2)cc1`, for which the growth inhibition in test [1] and in test [4] was 100% (active) each time. For the same molecule, the inhibition in test [2] is 13%; in test [3], 3%. Also, the outcome in test [5], in test [6], in test [7] and in test [8] was inactive.

In the case of `CCOC(=O)C1=C(C)N=c2sc(=Cc3cc(Cl)ccc3O)c(=O)n2C1c1ccc(OC)cc1` (stereo not given), the figures for the growth inhibition in test [1] and in test [4] were 65% (active) and 99% (active), respectively. Besides, the inhibition in test [2] was -6%; in test [3], -3%. For the same molecule, the result in test [5], in test [6], in test [7] and in test [8] was inactive.

As for `Cc1cccc2[nH]c(-c3ccc(-c4ccc(C(=O)NCCN5CCCC5)cc4)s3)nc12`, the growth inhibition in test [1] was 13%; in test [4] it was 100% (active). In addition, the inhibition in test [2] was 20%; in test [3], 3%. For the same molecule, the outcome in test [5], in test [6], in test [7] and in test [8] was inactive.

For the molecule `COCCCNC(=S)NN=C(C)c1ccccn1`, the growth inhibition was 99% (active) in test [1] and 100% (active) in test [4]. Further, the values for the inhibition in test [2] and in test [3] were 55% (active) and 3%, respectively. Further, the result in test [5], in test [6], in test [7] and in test [8] was inactive.

As for `CN(C)CCCOc1cccc(NC(=O)Nc2ccc(-c3ccccc3)cc2)c1`, the figures for the growth inhibition in test [1] and in test [4] were 14% and 91% (active), respectively. Besides, the inhibition in test [2] is 9%; in test [3] it was -8%. Further, the result in test [5], in test [6], in test [7] and in test [8] was inactive.

As for `COc1ccc(CN2CCC(Oc3cccc(NC(=O)c4ccc(C(F)(F)F)cc4)c3)CC2)cc1`, the growth inhibition is 20% in test [1] and 95% (active) in test [4]. The values for the inhibition in test [2] and in test [3] were 35% and -6%, respectively. Further, the outcome in test [5], in test [6], in test [7] and in test [8] was inactive.

With `c1ccc2cc3c(Nc4ccc(N5CCCCCC5)cc4)ccnc3cc2c1`, the growth inhibition in test [1] is 76% (active); in test [4] it was 94% (active). Moreover, the inhibition in test [2] was 10%; in test [3], 1%. For the same molecule, the outcome in test [5], in test [6], in test [7] and in test [8] was inactive.

Take `Cc1cccc(C(=O)Nc2ccnc(N3CCCN(Cc4cccc(O)c4)CC3)c2)c1`: the results for the growth inhibition in test [1] and in test [4] were 13% and 84% (active), respectively. The inhibition in test [2] was -21%; in test [3], 3%. The outcome in test [5], in test [6], in test [7] and in test [8] was inactive.

Regarding `CCCCCN1CCCC1CNS(=O)(=O)c1cccc(C(=O)Nc2cccc(C#N)c2)c1` (stereo not given), the results for the growth inhibition in test [1] and in test [4] were 7% and 90% (active), respectively. In addition, the inhibition in test [2] was 19%; in test [3] it was -1%. The outcome in test [5], in test [6], in test [7] and in test [8] was inactive.

As for `Cc1cc(NN=Cc2ccccn2)c2cc(F)ccc2n1`, the growth inhibition in test [1] was 96% (active); in test [4] it was 100% (active). The inhibition is 9% in test [2] and 5% in test [3]. Moreover, the result in test [5], in test [6], in test [7] and in test [8] was inactive.

Regarding `FC(F)(F)c1ccc2nc(-c3ccc(-c4cccc(CN5CCN(CCN6CCOCC6)CC5)c4)cc3)[nH]c2c1`, the growth inhibition in test [1] is 77% (active); in test [4], 98% (active). Besides, the inhibition in test [2] is 47%; in test [3], -6%. In addition, the result in test [5], in test [6], in test [7] and in test [8] was inactive.

`COc1ccc(C2CC(=O)C3=C(C2)NC(C)=C(C(=O)OC(C)C)C3c2c(F)cccc2Cl)cc1OC` (stereo not given): the growth inhibition in test [1] was 81% (active); in test [4], 93% (active). Further, the figures for the inhibition in test [2] and in test [3] were 0% and -1%, respectively. Besides, the outcome in test [5], in test [6], in test [7] and in test [8] was inactive.

Take `CCn1c2ccccc2c2cc(C=NNc3cc(C)nc4ccccc34)ccc21`: the values for the growth inhibition in test [1] and in test [4] were 97% (active) and 102% (active), respectively. Also, the inhibition in test [2] was 19%; in test [3] it was -2%. Moreover, the outcome in test [5], in test [6], in test [7] and in test [8] was inactive.

With `COC1CCC(C(=O)Nc2ccc(-c3cccc(-c4nc5c(C)cccc5[nH]4)c3)cc2)CC1` (stereo not given), the growth inhibition in test [1] was 60% (active); in test [4] it was 97% (active). The inhibition in test [2] was 89% (active); in test [3] it was 1%. Further, the outcome in test [5], in test [6], in test [7] and in test [8] was inactive.

Take `FC(F)(F)c1ccc(COc2cc(Cl)ccc2Cn2ccnc2)cc1`: the growth inhibition was 0% in test [1] and 95% (active) in test [4]. The inhibition in test [2] was 13%; in test [3], -5%. Also, the result in test [5], in test [6], in test [7] and in test [8] was inactive.

Consider `Cc1cc2cc(-c3ccc(CN)cc3)ccc2nc1N`, for which the results for the growth inhibition in test [1] and in test [4] were 8% and 92% (active), respectively. Besides, the inhibition is 18% in test [2] and 4% in test [3]. For the same molecule, the outcome in test [5], in test [6], in test [7] and in test [8] was inactive.
